Compound activity as filed in PubChem.
Shiga inhibitor = A qHTS for Small Molecule Inhibitors of Shiga Toxin | Vero cells, Shiga toxin protein synthesis inhibition reporter | inhibition, % at 38.7 µM | 9.2% of 290,000 active; in the data active means inhibition mostly above about 28%, no sharp cut-off; inactive means mostly below about 43%
CHX counter = Cycloheximide Counterscreen for Small Molecule Inhibitors of Shiga Toxin | 12% of 300,000 active | cell reporter, cycloheximide protein synthesis inhibition counterscreen | max response, %; in the data active means max response mostly above about 13%, no sharp cut-off; inactive means mostly below about 14%; further: read at 38.3 µM for the half of the compounds with a filed dose
Lassa entry inh = qHTS for Inhibitors of binding or entry into cells for Lassa Virus; Lassa virus pseudotype entry inhibition, cell reporter; Potency, µM (series often up to 37.9 µM), hits mostly inhibitors; 1.2% of 300,000 active; calls by dose curve; tested in HEK293 cells; further: nearly all actives have a fitted effect of over 50% in size
Vaccinia Venus = qHTS for Stage-Specific Inhibitors of Vaccinia Orthopoxvirus: Venus Reporter Primary qHTS; Vaccinia virus Venus reporter expression, fluorescence; Potency, µM (top dose mostly 36.5 µM), usual class: inhibitors; 0.46% of 330,000 active; calls by dose curve; tested in A549 cells; further: nearly all actives have a fitted effect of over 30% in size
Marburg entry inh = qHTS for inhibitors of binding or entry into cells for Marburg Virus; Marburg virus pseudotyped entry inhibition, cell reporter; Potency, µM (series often up to 37.8 µM), hits mostly inhibitors; 1.8% of 300,000 active; AID 540276, 2011; calls by dose curve; tested in HEK293 cells
VACV mCherry inh = qHTS for Stage-Specific Inhibitors of Vaccinia Orthopoxvirus: mCherry Reporter Primary qHTS; Vaccinia virus mCherry reporter infection, fluorescence; Potency, µM (series often up to 36.5 µM), most hits filed as inhibitors; 0.63% of 310,000 active; AID 720579, 2013; calls by dose curve; tested in A549 cells; further: nearly all actives have a fitted effect of over 35% in size
Of the large screens only hits and unclear results are named; the others gave an inactive call. Shown is part of a subset that was picked to be rich in hits.

COC(=O)CC1c2ccccc2C=C(C=Cc2ccc3c(c2)OCO3)N1C(=O)OC (stereo unspecified)	Lassa entry inh inconclusive (no result: Shiga inhibitor, CHX counter, Vaccinia Venus, VACV mCherry inh)
Cc1cc(NC(=O)CCC(=O)NNC(=O)c2ccc(C(C)(C)C)cc2)no1	Shiga inhibitor 80.0, CHX counter 35.6, Marburg entry inh inconclusive
COc1ccccc1CNC(=O)[C@H](C)NC(=O)C1CCN(C(=O)[C@H](CCSC)NC(=O)OC(C)(C)C)CC1	none (no result: Lassa entry inh, Marburg entry inh)
COc1cc(C2CC(=O)c3c([nH]c(C(=O)OC4CCCCC4)c3C)C2)cc(OC)c1OC (stereo unspecified)	Lassa entry inh 6.3µM, Vaccinia Venus inconclusive (no result: Shiga inhibitor, CHX counter, Marburg entry inh)
COc1ccc(/C=N/Nc2nc3ccccc3o2)cc1O	CHX counter 36, Lassa entry inh inconclusive, Marburg entry inh inconclusive
Clc1ccc2sc(C3CCNCC3)nc2c1	Shiga inhibitor 56, CHX counter 36, Lassa entry inh inconclusive, Marburg entry inh inconclusive
O=C(Nc1cc(S(=O)(=O)N2CCOCC2)ccc1OCC(F)(F)F)C1CCCC1	none (no result: Shiga inhibitor, CHX counter, Lassa entry inh, Marburg entry inh)
COc1ccc(NCC(=O)N/N=C/c2c(C)nn(Cc3ccccc3)c2Cl)cc1	Lassa entry inh 7.9µM, Marburg entry inh inconclusive
CCOc1cc(C2Nc3ccccc3C(=O)N2c2ccccc2)ccc1O (stereo unspecified)	CHX counter 19.2, Marburg entry inh inconclusive
COc1ccc(/C=N/NC(=O)c2ccc(-c3ccccc3)cc2)cc1O	Lassa entry inh inconclusive
Cc1c(CCC(=O)NCCCn2ccnc2)c(=O)oc2c(C)c3oc4c(c3cc12)CCCC4	none (no result: Lassa entry inh, Marburg entry inh)
O=C(NCc1ccco1)c1sc2ccccc2c1Cl	Shiga inhibitor 84, CHX counter 25 (no result: VACV mCherry inh)
O=C(Nc1ccc(-c2nc3ncccc3o2)cc1)c1ccc([N+](=O)[O-])o1	none
COc1ccccc1NC(=O)COC(=O)c1ccccc1OCC(=O)Nc1ccc(SC(F)F)cc1	none
COc1ccc(C2CC(c3ccc4ccccc4c3)=NN2C(=O)CNC2CCCCC2)cc1 (stereo unspecified)	Vaccinia Venus inconclusive, VACV mCherry inh inconclusive (no result: Lassa entry inh, Marburg entry inh)
Cn1cc(CN2CCC[C@H]2CO)c(-c2cccc(Cl)c2)n1	CHX counter 27 (no result: Lassa entry inh, Vaccinia Venus, Marburg entry inh, VACV mCherry inh)
Cc1ccc(-c2nnc(SCCC(=O)N3CCOCC3)o2)cc1	CHX counter 32, Lassa entry inh inconclusive
COc1ccc(Nc2nc(N)nc(CSC(=S)N3CCCCC3)n2)cc1	Shiga inhibitor 36, CHX counter 48 (no result: Lassa entry inh, Marburg entry inh)
OCCN1CCN(C(=S)NCCc2ccccc2)CC1	Shiga inhibitor 71, CHX counter 18, Lassa entry inh inconclusive
O=C(O)C(F)=C1c2ccccc2-c2ccccc21	none (no result: Shiga inhibitor, CHX counter)
Cc1nc(C)c(-c2csc(Nc3cccc(O)c3)n2)s1	Shiga inhibitor 35, CHX counter 45, Marburg entry inh inconclusive, VACV mCherry inh inconclusive
Cc1cccc(C(=O)NC(=S)NNC(=O)c2cccs2)c1	Shiga inhibitor 25, VACV mCherry inh inconclusive
Cc1ccc(C)c2c(C)ccnc12	none (no result: Shiga inhibitor, CHX counter, Lassa entry inh, Marburg entry inh)
CCOC(=O)c1cc(C(=O)Nc2ccccc2F)nn1C	Shiga inhibitor 72, CHX counter 37, Lassa entry inh inconclusive, Marburg entry inh inconclusive (no result: Vaccinia Venus, VACV mCherry inh)
Cc1ccc(S(=O)(=O)CCC(=O)NCCN2C(=O)S/C(=C\c3ccccc3)C2=O)cc1	CHX counter 16.1
CN(C)c1ccc(/C=C/N2C=CCc3c2ccc2ccccc32)cc1	none (no result: Shiga inhibitor, CHX counter, Lassa entry inh, Marburg entry inh)
O=C(CC(c1cccs1)S(=O)(=O)c1ccccc1)c1ccc(F)cc1 (stereo unspecified)	Shiga inhibitor 33, CHX counter 52
Cc1ccc(S(=O)(=O)N2CCC(C(=O)Nc3nnc(-c4ccco4)s3)CC2)cc1	none
COc1ccccc1C(=O)N/C(=C\c1cn(S(=O)(=O)N(C)C)c2ccccc12)C(=O)NCCCn1ccnc1	Marburg entry inh inconclusive (no result: Shiga inhibitor, CHX counter)
Cc1ccc(NC(=O)C(=O)c2cc(C)n(-c3ccc(F)cc3)c2C)cc1C	Lassa entry inh inconclusive (no result: Shiga inhibitor, CHX counter)
Cc1cccc(C(=O)N2CCCCCC2)c1	none
CC(=O)c1ccc(N2CCN(S(=O)(=O)c3ccc4c(c3)NC(=O)CC(=O)N4)CC2)cc1	Shiga inhibitor 55, CHX counter 24 (no result: Lassa entry inh, Marburg entry inh)
CN(C)c1ccc(-c2nc(-c3ccccn3)no2)cc1[N+](=O)[O-]	Lassa entry inh inconclusive, Marburg entry inh inconclusive (no result: Shiga inhibitor, CHX counter)
Cc1nc(-c2ccc(Cl)cc2)sc1C1(C)CC(c2c(Cl)cccc2Cl)=NO1 (stereo unspecified)	none (no result: Lassa entry inh, Marburg entry inh)
Cc1csc(NC(=O)CSc2nc3sc(C)c(C)c3c(=O)[nH]2)n1	none
Clc1ccc(-c2cn3c(n2)CCC3)cc1	CHX counter 28, Lassa entry inh inconclusive, Marburg entry inh inconclusive (no result: VACV mCherry inh)
O=C(O)COc1ccc(C(=O)Cc2ccc3c(c2)OCCCO3)c(O)c1	Lassa entry inh inconclusive
O=C(Cc1ccccc1)OCC(=O)c1ccccc1	CHX counter 30
